The source of these data is the supplement of paper PMC11417369.

± gives the standard deviation of the averaged measurements. In all, about 25,000 sequences were measured (“ln(normalized median fluorescence intensity)”: median about 8.6, highest 2% from about 10 on). For the sample, the highest values were picked, then their nearest neighbours and some sequences at random.

The test relates to PfAP2-EXP AP2 domain (GST-tagged). In words: gcPBM binding intensity (ln(normalized median fluorescence intensity)); higher = stronger DNA binding. The method in brief:
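An Agilent 4 × 180k array carrying primer-extended double-stranded 36-bp intergenic genomic probes and negative controls received GST-tagged P. falciparum DNA-binding domains expressed in E. coli, about 25 μg on average, for 1 h. The binding buffer contained 1× PBS, 1% milk, 0.2 mg/ml BSA, 0.5% salmon testes DNA and 0.03% Triton X-100. Binding intensity is the top Masliner-normalised natural-log median intensity across replicate spots of either probe orientation, read after Alexa488 anti-GST antibody staining and a 488 nm scan.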
As for “TTTTTAATTTACTGTCATAGGTACCTTAACTTATCA [CACACA_negctrl_site1664]”, the “gcPBM binding intensity (ln)” value is 8.72 ± 0.49.
Turning to “AACAGATAATATAAAAAAAAAAAAAAAAATAATTAA [GTGCAC_negctrl_site69]”, the “gcPBM binding intensity (ln)” value was 8.07 ± 0.53.
The same measure for “TAATTTTTTATATATTGTACAAATAATATATGATGT [XGTACX_site268]”: 8.46 ± 0.23; for “TGGTATATAAAACACACACACATATGTATTTATATA [CACACA_site4665]”: 8.54 ± 0.38.
Take “ATACTTTTAAATTGATGTACTTTATTTATAAGGTGA [XGTACX_site6746]”: the “gcPBM binding intensity (ln)” value worked out at 8.38 ± 0.38.
In the case of “GTAATTTTTTTCTATACACACATATATATAATATAT [CACACA_site2655]”, the “gcPBM binding intensity (ln)” value amounted to 8.74 ± 0.32.
With GCCAATAAAGATGTGGTGCATTATATATATATATAT, the “gcPBM binding intensity (ln)” value is 10.3 ± 0.23.
As to “TTTTTATGAAAATAAACACACGATTTATTATATATA [CACACA_site1311]”, the “gcPBM binding intensity (ln)” value came out at 8.27 ± 0.34.
As for “CATATAAATAAATATACATGCATACATACATATATA [TGCATGCA_site713]”, the “gcPBM binding intensity (ln)” value was determined as 8.51 ± 0.23.
As for “TTTTTTTTGTGTATTTGTACATAATATATATATATA [XGTACX_site7092]”, the “gcPBM binding intensity (ln)” value is 9.68 ± 0.19.
The same measure for “ACTTCCTATATTTATGCATGCATTTTATTAAAAAAT [TGCATGCA_site747]”: 9.92 ± 0.16; for “CATTTCTATATAAGCACACACGTGGAATTTTTTTTT [CACACA_site5537]”: 8.7 ± 0.26.
For “AAAAAAAAAAAACACACACACACACTAATATATAAA [CACACA_site8302]” the value was 8.47 ± 0.56; for ATTATATATAATATAGTGCATGTAAAAAATAAAACA, 9.23 ± 0.33; for ATATATATATATATAGTGCACATTTATATAATTATT, 10.3 ± 0.17.
As for TAAAAAATTAATAAAGTGCATAAATATTACAATATT, the “gcPBM binding intensity (ln)” value stood at 8.32 ± 0.18.
As to “TTGTTTCCTTAATATTCACACACATATATATAATAT [CACACA_site8553]”, the “gcPBM binding intensity (ln)” value was 8.89 ± 0.48.
As for “TATATATATATATACACACACACACCCCAAAGCGTA [CACACA_site64]”, the “gcPBM binding intensity (ln)” value turned out to be 10.4 ± 0.15.
As for “TTTTTAAAAATAACAGAAAAGAATTACAGATTTTTT [XGTACX_negctrl_site472]”, the “gcPBM binding intensity (ln)” value was found to be 8.34 ± 0.41.
For TATATATATATAATAGTGCATAAATAAATATATAAA the value was 9.65 ± 0.057.
For “CACAAATATATACATACACACATATATACACATATA [CACACA_site8024]” the value was 8.47 ± 0.34.
The same measure for “TTTATACTTTCAAAATGTACATATATATATATATAT [XGTACX_site6241]”: 10.2 ± 0.24; for “TACATATTTATATACACACACACACGGATATTTATA [CACACA_site7239]”: 8.94 ± 0.28; for “AATAAATAAATAAGTACACACATATATATATATATA [CACACA_site284]”: 10.2 ± 0.6.
With “ATATATATATATGTGTGTACTTAAAAATATAATGCA [XGTACX_site7753]”, the “gcPBM binding intensity (ln)” value turned out to be 10.2 ± 0.14.
On to “TATATATACATATACACACATACGTACATACATATA [CACACA_site3585]”, for which the “gcPBM binding intensity (ln)” value amounted to 8.75 ± 0.31.
On to “TAATATTCAATTATACGTACACATATATATATATAT [XGTACX_site4245]”, for which the “gcPBM binding intensity (ln)” value turned out to be 10.2 ± 0.2.
The same measure for “ATTATGTTAATAATATGTACATATATCTACATATAT [XGTACX_site7978]”: 8.37 ± 0.33; for “ACACATATATATTATTATTATATAATATATATATAT [CACACA_negctrl_site1545]”: 9.21 ± 0.15.
“TACATACACGGACACACACACATATATATATATATA [CACACA_site5883]”: the “gcPBM binding intensity (ln)” value is 10.2 ± 0.36.
Consider “ATTACAAATATAATATGTACTTAAATATAATTAAAA [XGTACX_site7038]”, for which the “gcPBM binding intensity (ln)” value came out at 8.17 ± 0.34.
Turning to “CTGTATAAAACCAATGCATGTAAATATATTAATATA [TGCATGCA_site511]”, the “gcPBM binding intensity (ln)” value was found to be 9.1 ± 0.42.
As for “ATTTTGGAAATAATATGTACATATACATAATATATA [XGTACX_site4177]”, the “gcPBM binding intensity (ln)” value is 8.36 ± 0.29.
For “AATATAAAAAGGCACACACACAAAAAAAAAAAAAAA [CACACA_site896]” the value was 8.26 ± 0.49.
On to “AAATTAATATATAAAAGTACCCATATATTTAATATA [XGTACX_site3551]”, for which the “gcPBM binding intensity (ln)” value worked out at 8.21 ± 0.39.
Turning to “ATAATAATATTTCTATGTACTTATTTTATGTATTAG [XGTACX_site1747]”, the “gcPBM binding intensity (ln)” value was 8.51 ± 0.4.
For “TTATCATTTTAAATCACACACATATATAAATATGTA [CACACA_site7359]” the value was 8.28 ± 0.35; for “GTATGTATATATGTATGTACTTATGTATCATTATTA [XGTACX_site2438]”, 8.35 ± 0.26.
Turning to “CAATTCAATATATATACACACACACTATTAATAATT [CACACA_site9256]”, the “gcPBM binding intensity (ln)” value is 8.52 ± 0.41.
As to “TATATATTATAAAAGAGTACAGAAAGAAAAAAAAAT [XGTACX_site8305]”, the “gcPBM binding intensity (ln)” value was 9.12 ± 0.59.
Turning to “ACCCTATATGTAACTACACACCGCATATTGTTTACT [CACACA_site3071]”, the “gcPBM binding intensity (ln)” value came out at 9.19 ± 0.43.
In the case of “AATAAATAAAAAACATGTACAAATATAATATAGCAT [XGTACX_site6429]”, the “gcPBM binding intensity (ln)” value turned out to be 9.18 ± 0.5.
“TTTTGGTTAATTCCCCCCATTACATTATGTCATGTC [CACACA_negctrl_site229]”: the “gcPBM binding intensity (ln)” value was found to be 10.185 ± 0.007.
On to “CCCGTAAATTATGAGTGTACGTTATTTTTTAAAATG [XGTACX_site3946]”, for which the “gcPBM binding intensity (ln)” value was 8.81 ± 0.49.
In the case of “TCATACGAAATATAAACACACATACAATAAATAAAT [CACACA_site5156]”, the “gcPBM binding intensity (ln)” value came to 8.78 ± 0.44.
